Molecules are shown by their SMILES. Screen size: about 360,000 compounds; about 2,600 (0.72%) were called active. The list comes from a sample in which actives are over-represented; it also holds similar structures and randomly drawn compounds. A number with no mark means an inactive call.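 The calls were made as follows: active = inhibition above its plate's cutoff, the mean inhibition of sample wells plus 3 SD (cut at about 27% in these data); inactive = the rest.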

For the assay, the target named is Muscarinic acetylcholine receptor M4 (Homo sapiens) (UniProt P08173). Description: CHRM4 blockers of acetylcholine calcium response – CHO cells, Fluo-8 calcium fluorescence, primary screen (AID 624125).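 Also: 0% = acetylcholine EC80 with DMSO and 100% = DMSO without agonist.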 As to conditions: CHO-hM4 cells, ACh EC80, Fluo-8 calcium fluorescence; at 3 µM; hits give high values.
Muscarinic acetylcholine receptor M4 (Homo sapiens), sequence (P08173 whole entry, looked up): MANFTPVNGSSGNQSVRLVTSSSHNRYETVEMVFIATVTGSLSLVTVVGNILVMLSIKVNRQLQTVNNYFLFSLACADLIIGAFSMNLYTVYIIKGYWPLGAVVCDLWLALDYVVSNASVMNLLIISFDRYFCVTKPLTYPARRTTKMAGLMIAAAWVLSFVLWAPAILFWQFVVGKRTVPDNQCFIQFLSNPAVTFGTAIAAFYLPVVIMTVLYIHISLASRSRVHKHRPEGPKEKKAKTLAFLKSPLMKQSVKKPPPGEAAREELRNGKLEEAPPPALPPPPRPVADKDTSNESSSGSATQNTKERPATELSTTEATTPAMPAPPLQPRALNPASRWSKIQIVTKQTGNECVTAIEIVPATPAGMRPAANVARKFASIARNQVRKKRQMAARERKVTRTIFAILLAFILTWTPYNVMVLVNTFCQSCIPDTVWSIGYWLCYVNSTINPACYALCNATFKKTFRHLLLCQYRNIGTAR
Turning to `Cc1cc(C)c(S(=O)(=O)c2cc(F)ccc2C)c(=O)[nH]1`, the inhibition was 1.71%.
With `COc1cc(/C=C(\C#N)C(=O)Nc2ccc3ccccc3c2)c([N+](=O)[O-])cc1OC`, the inhibition is 28.5% (active).
On to `Cc1cc(-c2nnc(SCC(=O)Nc3ccc(F)cc3)n2N)n[nH]1`, for which the inhibition is 8.94%.
The value for `O=C(Nc1c2c(nn1-c1ccc(F)cc1)CS(=O)C2)C12CC3CC(CC(C3)C1)C2` (stereo unspecified) was -0.1%.
The figure for `O=C(O)C(=Cc1ccccc1[N+](=O)[O-])c1ccccc1` is -15.2%; for `CCCCOc1ccc(C(C)(O)CCN2CCOCC2)cc1` (stereo unspecified) it is 3.58%.
On to `Cc1cc(=O)oc2cc(NC(=O)C3CC(=O)N(Cc4ccccc4)C3)ccc12` (stereo unspecified), for which the inhibition was -0.59%.
Take `Cc1cc2cc(CNC(=O)c3cccs3)ccc2[nH]1`: the inhibition was -4.44%.
The value for `COc1cccc(CNC(=O)CCC2CCCN(C(=O)c3cc(C)[nH]n3)C2)c1` (stereo unspecified) was -0.4%; that for `Cc1cc(=O)oc2c3c(cc(OCC(=O)N[C@H](C(=O)O)c4ccccc4)c12)OC(C)(C)CC3` was -5.66%; that for `O=C(c1ccccc1F)N1CCN(S(=O)(=O)c2ccc(Br)cc2)CC1` was 3.23%.
The figure for `COc1ccccc1C(CNC(=O)c1cccc(S(=O)(=O)Nc2ccc(F)cc2)c1)N(C)C` (stereo unspecified) is 48.7% (active).
Regarding `O=C(CSc1ccc([N+](=O)[O-])cn1)Nc1ccc(N2CCOCC2)cc1`, the inhibition is -3.21%.
The figure for `Cc1cc(C)nc(NS(=O)(=O)c2ccc(N3C(=O)C4CCCCC4C3=O)cc2)n1` (stereo unspecified) is -3.19%.
The figure for `CC(C)(C)C(=O)COC(=O)c1cc(S(=O)(=O)N2CCCCC2)ccc1N1CCOCC1` is -6.6%; for `O=C(NCCc1ccccc1)c1ccc2c(c1)N(Cc1ccccc1)CCS2` it is 35% (active).
`CC1(C)CC(N2CCN(C(c3ccccc3)c3ccccc3)CC2)=CC(=[N+]2CCCCC2)C1`: the inhibition was 56.8% (active).
The figure for `CCCCC[C@@H]1C=C(C(=O)OCC)[C@H](c2ccccc2)N1S(=O)(=O)c1ccc(C)cc1` is -11.2%; for `CN(CC(=O)Nc1ccc(F)cc1)CC(=O)Nc1ccc(Cl)c(S(=O)(=O)N2CCOCC2)c1` it is -7.68%.
As for `Cc1ccc(S(=O)(=O)N2CCN(C(=O)COC(=O)CNC(=O)c3ccc(C(C)(C)C)cc3)CC2)c(C)c1`, the inhibition is 1.62%.
The figure for `Cc1cccc(NS(=O)(=O)c2ccc(C)c(C(=O)NCc3cccnc3)c2)c1` is -6.05%.
`CCCOc1ccc(F)cc1-c1cc(C(=O)NCc2ccc(F)cc2)[nH]n1`: the inhibition is -9.17%.
The value for `O=C(Nc1ccc2c(c1)OCCO2)C(C1CC1)N1CCC(Cc2ccccc2)CC1` (stereo unspecified) was 28.2% (active).
The value for `Clc1ccc(C=NC23CN4CN(CN(C4)C2)C3)cc1` was -1.64%.
The value for `CC1(C)C[C@H]2C3=CCC4[C@@]5(C)CC[C@H](O)[C@](C)(CO)C5CC[C@@]4(C)[C@]3(C)C[C@@H](O)[C@@]2(CO)[C@@H](O)[C@@H]1O` (stereo partly specified) was -13.3%; that for `CCN(CC)Cc1nc2sc(C)c(C)c2c(=O)[nH]1` was 34.7% (active).
Regarding `CC[C@@H]1Cc2cc(O)ccc2C2=C1c1ccc(O)cc1C[C@H]2CC`, the inhibition is 72.5% (active).
The value for `CCN(CC)N=Nc1cccc(NC(C)=O)c1` was 5.94%; that for `CC(=O)N[C@@H](C)C(=O)N1CCC(n2nccc2NC(=O)CCCc2ccccc2)CC1` was -1.73%; that for `COc1ccccc1S(=O)(=O)NCc1ccc(C(=O)N(C)Cc2ccc(F)cc2)cc1` was 0.25%.
The value for `Cn1c2c(c(=O)n(C)c1=O)C1c3ccccc3OCC1C(C)(C)O2` (stereo unspecified) was -10.5%; that for `CCN1CCN(c2cc3nc(C)n(Cc4ccccc4)c(=O)c3cc2NC(=O)c2ccccc2F)CC1` was 84.6% (active).
The value for `Cc1onc(-c2ccccc2)c1-c1nnc(COC(=O)c2ccc(N(C)C)cc2)o1` was 62.4% (active); that for `C/C(=N\NS(=O)(=O)c1ccc(Cl)cc1)c1ccc(NC(=O)c2ccco2)cc1` was 7.91%.
On to `O=S(=O)(c1cccc(-c2cn3ccccc3n2)c1)N1CCCC1`, for which the inhibition was -2.49%.
Take `Cc1cc(Cl)ccc1C(=O)C1CCCN(C(=O)CCN2CCCO2)C1` (stereo unspecified): the inhibition is 4.93%.
Consider `Nc1ccc(SCCN2C(=O)c3ccccc3C2=O)cc1`, for which the inhibition is 2.61%.
The figure for `CCc1ccc(NC2Nc3cc(C)nn3S2)cc1` (stereo unspecified) is 4.8%.
The figure for `CCOC(=O)C(CC)Sc1ncnc2c1nnn2-c1ccc(F)cc1` (stereo unspecified) is -1.34%; for `Cc1ccc(C)c(NC(=O)C(OC(=O)c2ccc(C)s2)c2ccccc2)c1` (stereo unspecified) it is -13.1%.
The value for `O=C(Cc1ccc(-n2c(=O)[nH]c3ccccc3c2=O)cc1)N1CCN(c2cccc(Cl)c2)CC1` was -5%; that for `CN1CCN(C2Cc3ccc(Cl)cc3Sc3ccc(F)cc32)CC1` (stereo unspecified) was 38.1% (active); that for `COc1ccc(NS(=O)(=O)c2ccc(N3CCOCC3)c(NC(=O)c3ccccc3Br)c2)cc1` was -9.67%.
Turning to `CC(C)NC(=O)C1(C)CCCCN1Cc1cccc(C(F)(F)F)c1` (stereo unspecified), the inhibition is -7.19%.
The value for `Cc1ccc(S(=O)(=O)N2CCCC2C(=O)OCc2nc3sc(C)c(C)c3c(=O)[nH]2)cc1` (stereo unspecified) was -8.5%.
The value for `CCOC(=O)[C@H]1[C@H]2COc3ccc(C)cc3[C@@H]2N2C(=O)CN(Cc3ccc(F)cc3)C(=O)[C@@]12C` was 56.2% (active); that for `CC(=O)OC(COc1ccc(F)cc1)Cn1cnc2ccccc21` (stereo unspecified) was 11.2%; that for `Cc1ccc(C(=O)O)cc1S(=O)(=O)NCC1CCCO1` (stereo unspecified) was 0.46%.
Take `CN(C)CCOC1c2ccccc2-c2ccccc21`: the inhibition was 3.09%.
The value for `O=C(CN1CCN(Cc2ccccc2)CC1)NC(c1ccccc1)c1ccccc1` was 44.7% (active); that for `O=C(c1ccccn1)c1ncc(C(F)(F)F)cc1Cl` was 9.21%; that for `CCN(CC(=O)Nc1ccc(OC)cc1)C(=O)c1ccc(=O)n(Cc2ccccc2)n1` was 6.9%.
The figure for `CCOC(=O)N1CCN(C(=O)c2ccc3c(c2)N(Cc2ccc(C)cc2)CCS3)CC1` is -7.97%; for `Cn1nc(C(F)(F)F)c(C(=O)Nc2cccc(C(F)(F)F)c2)c1SCc1ccc(Cl)cc1` it is 33.8% (active); for `CCc1nc2c(OCc3ccccc3)cccn2c1N(C)C(=O)c1ccco1` it is 8.33%.
The figure for `Cc1ccc2c(C)c(C(=O)N(C)Cc3ccncn3)oc2c1C` is -3%.

Source of the values: PubChem BioAssay AID624125 (The Scripps Research Institute Molecular Screening Center, 2012).
